The supplement of paper PMC13380429

Test system: Vero E6 infected with SARS-CoV-2
Experiment: inhibition of SARS-CoV-2 cytopathic effect; higher = more antiviral protection, active = above 15
Conditions: 48 h

Measured: inhibition of SARS-CoV-2 cytopathic effect

CSc1ccc(C(=O)N[C@@H]2CCCC[C@@H]2NC(=O)CNC(=O)c2cc(C(F)(F)F)ccc2NC(=O)NC(C)C)cc1
inactive: 1 nM 4.3% | 8.33 nM -0.79% | 100 nM 0.52% | 833.33 nM 0.24% | 10000 nM 0.79%

Cn1cc(-c2ccc(S(=O)(=O)n3ccc(/C=C/C(=O)Nc4ccccc4N)c3)cc2)cn1
inactive: 1 nM -0.95% | 8.33 nM 1.05% | 100 nM -0.51% | 833.33 nM -4.65% | 10000 nM -1.31%

OC[C@H]1O[C@@H](Oc2ccc(O)cc2)[C@H](O)[C@@H](O)[C@@H]1O [arbutin]
inactive: 1 nM -0.81% | 8.33 nM 0.67% | 100 nM 0.6% | 833.33 nM -2.34% | 10000 nM 0.83%

NC(=O)c1cn(Cc2c(F)cccc2F)nn1 [rufinamide]
inactive: 1 nM 2.25% | 8.33 nM 1% | 100 nM 2.89% | 833.33 nM 1.75% | 10000 nM 3.51%

COc1cc(N2CCOCC2)ccc1Nc1ncc(Cl)c(Nc2ccccc2NS(C)(=O)=O)n1
inactive: 1 nM 0.93% | 8.33 nM 2.59% | 100 nM 2.32% | 833.33 nM -2.21% | 10000 nM -13.2%

Cc1cc2nc3c(=O)[nH]c(=O)nc-3n(C)c2cc1C=O
inactive: 1 nM 0.98% | 8.33 nM -1.25% | 100 nM -1.28% | 833.33 nM 2.07% | 10000 nM 1.18%

CSc1ccccc1Nc1nc(N2CCNCC2)nc2c(NCC3CC3)ncnc12
inactive: 1 nM 1.44% | 8.33 nM 1.6% | 100 nM 1.17% | 833.33 nM 0.92% | 10000 nM -33.2%

Cc1noc(NS(=O)(=O)c2ccc(N)cc2)c1C [sulfafurazole]
inactive: 1 nM -0.27% | 8.33 nM -1.19% | 100 nM 0.89% | 833.33 nM -1.49% | 10000 nM 0.12%

CCCc1c(OCCCOc2ccc(OCC(=O)O)cc2)ccc(C(C)=O)c1O
inactive: 1 nM 3.84% | 8.33 nM -0.07% | 100 nM 1.16% | 833.33 nM 1.63% | 10000 nM 1.76%

COc1cnc(NS(=O)(=O)c2ccc(N)cc2)nc1 [sulfameter]
inactive: 1 nM -0.38% | 8.33 nM 1.1% | 100 nM 0.11% | 833.33 nM 0.46% | 10000 nM 2.89%

CNC(=O)c1cc(Oc2ccc(NC(=O)Nc3cc(C(C)(C)C)nn3-c3ccc4ncccc4c3)c(F)c2)ccn1 [rebastinib]
inactive: 1 nM -1.46% | 8.33 nM 0.18% | 100 nM 1.77% | 833.33 nM 5.75% | 10000 nM 8.96%

Cc1nc2sccn2c(=O)c1CCN1CCC(=C(c2ccccc2)c2ccc(F)cc2)CC1
inactive: 1 nM 1.18% | 8.33 nM -2.89% | 100 nM 0.46% | 833.33 nM 2.57% | 10000 nM 1.02%

O=C(Nc1ccc(Cl)cc1)Nc1cccc(-c2cccc(N3CCCC3)n2)c1
inactive: 1 nM 1% | 8.33 nM 1.53% | 100 nM -2.03% | 833.33 nM -4.04% | 10000 nM -6.24%

CC[C@H]1OC(=O)C[C@@H](O)[C@H](C)[C@@H](O[C@@H]2O[C@H](C)C[C@H](N(C)C)[C@H]2O)[C@@H](CC=O)C[C@@H](C)C(=O)/C=C/[C@]2(C)O[C@H]2[C@@H]1C [rosamicin]
inactive: 1 nM 1.84% | 8.33 nM 0.4% | 100 nM -1.22% | 833.33 nM 2.62% | 10000 nM 9.6%

CC1=NN(c2ccccc2)C(=O)C1 [edaravone]
inactive: 1 nM 1.36% | 8.33 nM 0.66% | 100 nM -0.76% | 833.33 nM 0.1% | 10000 nM 3.57%

CCCn1c(=O)[nH]c(=O)c2nc[nH]c21 [enprofylline]
inactive: 1 nM 0.79% | 8.33 nM 0.93% | 100 nM 1.89% | 833.33 nM 1.3% | 10000 nM 4.03%

OCC(Br)(Br)Br [tribromoethanol]
inactive: 1 nM 3.45% | 8.33 nM 0.33% | 100 nM 2.81% | 833.33 nM 4.01% | 10000 nM 1.49%

N[C@@H]1CCCCN(c2c(F)cc3c(=O)c(C(=O)O)cn(C4CC4)c3c2Cl)C1 [besifloxacin]
inactive: 1 nM -2.51% | 8.33 nM 1.39% | 100 nM 2.41% | 833.33 nM 2.48% | 10000 nM 2.15%

N#Cc1c(O)c2c(-c3ccc(-c4ccccc4O)cc3)csc2[nH]c1=O
inactive: 1 nM -1.57% | 8.33 nM -3.91% | 100 nM -1.86% | 833.33 nM 0.75% | 10000 nM 3.92%

CC(=O)NC[C@H]1CN(c2ccc(-c3ccc(CNCc4cnn[nH]4)cc3)c(F)c2)C(=O)O1 [radezolid]
inactive: 1 nM -1.38% | 8.33 nM 0.58% | 100 nM 2.16% | 833.33 nM -0.64% | 10000 nM 2.43%

NCCC(Oc1ccc(C(F)(F)F)cc1)c1ccccc1 (stereo not given) [norfluoxetine]
inactive: 1 nM 1.01% | 8.33 nM 2.75% | 100 nM 1.92% | 833.33 nM -0.09% | 10000 nM -5.55%

c1ccc2c(c1)OC[C@H](CNCCCOc1ccc3c(c1)OCO3)O2 [osemozotan]
inactive: 1 nM 2.23% | 8.33 nM 1.12% | 100 nM 3.35% | 833.33 nM 1.42% | 10000 nM 0.79%

Cc1ccccc1/N=N/c1ccc(NC(=O)c2ccnn2C)c(C)c1
inactive: 1 nM -1.46% | 8.33 nM 0.89% | 100 nM 1.16% | 833.33 nM 2.03% | 10000 nM 0.48%

C=CCNc1c(O)cc2c(O)c1C[C@@H](C)C[C@H](OC)[C@H](O)[C@@H](C)/C=C(\C)[C@H](OC(N)=O)[C@@H](OC)/C=C\C=C(/C)C(=O)N2 [retaspimycin]
inactive: 1 nM 2.45% | 8.33 nM 0.93% | 100 nM 6.54% | 833.33 nM 5.56% | 10000 nM 8.73%

CN(Cc1cnc2nc(N)nc(N)c2n1)c1ccc(C(=O)N[C@@H](CCC(=O)O)C(=O)O)cc1 [methotrexate]
inactive: 1 nM -1.04% | 8.33 nM -0.21% | 100 nM -0.4% | 833.33 nM 2% | 10000 nM -1.41%

Oc1ccc2c3c1O[C@H]1c4c(c5ccccc5n4Cc4ccccc4)C[C@@]4(O)[C@@H](C2)N(CC2CC2)CC[C@]314 [N-benzylnaltrindole]
inactive: 1 nM 0.62% | 8.33 nM 0.67% | 100 nM 2.73% | 833.33 nM -0.06%
active: 10000 nM 34%

COc1cccc(CCc2ccccc2OCC[C@@H]2C[C@@H](O)CN2C)c1
inactive: 1 nM 2.39% | 8.33 nM 4.9% | 100 nM 14.7% | 833.33 nM -9.02% | 10000 nM -0.59%

COc1ccc(Oc2c(Cl)cnn(C3c4ccccc4-c4ccccc43)c2=O)cc1
inactive: 1 nM -3.45% | 8.33 nM -3.66% | 100 nM 0.55% | 833.33 nM -0.63% | 10000 nM -0.88%

C=CC1=C(C(=O)O)N2C(=O)[C@@H](NC(=O)/C(=N\O)c3csc(N)n3)[C@H]2SC1 [cefdinir]
inactive: 1 nM 1.85% | 8.33 nM 2.62% | 100 nM 2.17% | 833.33 nM -0.24% | 10000 nM 0.66%

CC#C[C@]1(O)CC[C@H]2[C@@H]3CCC4=CC(=O)CCC4=C3[C@@H](c3ccc(N(C)C)cc3)C[C@@]21C [mifepristone]
inactive: 1 nM -1.56% | 8.33 nM 0.62% | 100 nM 3.53% | 833.33 nM -4.55% | 10000 nM 8.14%

C[C@]12CC[C@H]3[C@@H](CCC4=CC(=O)CC[C@@H]43)[C@@H]1CC[C@@H]2O [Nandrolone]
inactive: 1 nM -1.64% | 8.33 nM -1.9% | 100 nM -1.06% | 833.33 nM 1.95% | 10000 nM -0.94%

CCn1c(-c2nonc2N)nc2cnc(Oc3cccc(NC(=O)c4ccc(OCCN5CCOCC5)cc4)c3)cc21
inactive: 1 nM 3.5% | 8.33 nM 0.11% | 100 nM -2.86% | 833.33 nM -4.75% | 10000 nM -5.7%

O=C(O)CC[C@H]1CC[C@@](c2cc(F)ccc2F)(S(=O)(=O)c2ccc(Cl)cc2)CC1
inactive: 1 nM -2.65% | 8.33 nM -0.66% | 100 nM -4.1% | 833.33 nM -7.63% | 10000 nM -8.12%

CCOc1nc2cccc(C(=O)OC(C)OC(=O)OC3CCCCC3)c2n1Cc1ccc(-c2ccccc2-c2nn[nH]n2)cc1 (stereo not given) [candesartan-cilexetil]
inactive: 1 nM -0.98% | 8.33 nM -0.29% | 100 nM -1.43% | 833.33 nM -3.03% | 10000 nM -2.32%

CC(C)N1CCN(c2ccc(OCC3COC(Cn4cncn4)(c4ccc(Cl)cc4Cl)O3)cc2)CC1 (stereo not given) [terconazole]
inactive: 1 nM 1.55% | 8.33 nM 0.07% | 100 nM 4.2% | 833.33 nM -1.24% | 10000 nM 11.5%

Oc1cc2c(cc1O)[C@H]1c3ccccc3CN[C@@H]1CC2 (racemic) [dihydrexidine]
inactive: 1 nM -2.37% | 8.33 nM -1.57% | 100 nM 0.62% | 833.33 nM -2.04% | 10000 nM 2.92%

Oc1ccc(Cl)c2cccnc12 [cloxyquin]
inactive: 1 nM 1.22% | 8.33 nM 0.37% | 100 nM 2.68% | 833.33 nM 3.29% | 10000 nM -0.16%

CC(C)c1ccc(NC(=O)Cn2cnc3c2c(=O)n(C)c(=O)n3C)cc1
inactive: 1 nM -0.13% | 8.33 nM 1.6% | 100 nM 1.39% | 833.33 nM 2.45% | 10000 nM 3.83%

CC(C)(Sc1ccc(CCN(CCCCC2CCCCC2)C(=O)NC2CCCCC2)cc1)C(=O)O
inactive: 1 nM -11.4% | 8.33 nM -10% | 100 nM -5.76% | 833.33 nM -3.65% | 10000 nM -8.5%
